{"source": "the supplement of paper PMC8726507"}
{"tested_on": "Plasmodium falciparum NF54-HGL (transmission to Anopheles stephensi)", "assay": "percentage of barcode signal found in uninfected mosquitoes (transmission-blocking activity); higher = stronger blocking of transmission to mosquito, active = 80 or more", "details": "10 µM; gametocyte preincubation time 24 h; readout time post-feed 8 days", "protocol": "(§1)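 The mixture was fed to Anopheles stephensi in 96-well plates as blood meals tagged with DNA-barcoded Asaia bacteria. Eight days later, mosquitoes were classed infected or uninfected by luminescence (mean + 5 SD of unfed controls). Barcodes were quantified by Luminex MagPlex-TAG in the pooled uninfected and infected Asaia cultures, background-corrected, and the score is % of barcode signal in uninfected mosquitoes = 100*Iu/(Iu+Ii).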"}
{"molecule": "O=C1COCc2ccc(Br)cc2N1Cc1ccc(C(F)(F)F)cc1", "percentage of barcode signal found in uninfected mosquitoes": "22.4% (inactive)"}
{"molecule": "CC1CC1C(=O)NC1CCN(CC2(c3ccccc3)CCCCC2)CC1", "note": "(stereo not drawn)", "percentage of barcode signal found in uninfected mosquitoes": "97.6% (active)"}
{"molecule": "COc1ccc(C2=NN(C3CCCCCC3)C(=O)C2(C)C)cc1OCCCCOc1ccc(-c2nn[nH]n2)cc1", "percentage of barcode signal found in uninfected mosquitoes": "7.2% (inactive)"}
{"molecule": "CC(C)c1ncc(-c2ccncc2)c([C@H]2CC[C@H](CNC(=O)c3cccnc3)CC2)n1", "percentage of barcode signal found in uninfected mosquitoes": "31.4% (inactive)"}
{"molecule": "CCOC(=O)c1cc(-c2csc(Nc3c(C)cc(C)cc3C)n2)on1", "percentage of barcode signal found in uninfected mosquitoes": "11.5% (inactive)"}
{"molecule": "COc1ccc(Nc2ccccc2NC(=O)c2ccc(O)nc2)cc1", "percentage of barcode signal found in uninfected mosquitoes": "7.07% (inactive)"}
{"molecule": "O=C(c1cc2ccccc2o1)N1CCN(Cc2ccc3c(c2)OCO3)CC1", "percentage of barcode signal found in uninfected mosquitoes": "0.553% (inactive)"}
{"molecule": "COc1cccc(-n2nnnc2S(=O)(=O)Cc2ccccc2)c1", "percentage of barcode signal found in uninfected mosquitoes": "90.4% (active)"}
{"molecule": "O=C(NC1CC1)c1ccc(N2CCC(Cc3ccccc3)CC2)nc1", "percentage of barcode signal found in uninfected mosquitoes": "77.8% (inactive)"}
{"molecule": "COc1cc2ncnc(NC3CCN(Cc4ccccc4)CC3)c2cc1OC", "percentage of barcode signal found in uninfected mosquitoes": "31% (inactive)"}
{"molecule": "N=C(N)Nc1ccc(-c2ccc(-c3ccc(N=C(N)N)c(Cl)c3)o2)cc1Cl", "percentage of barcode signal found in uninfected mosquitoes": "101% (active)"}
{"molecule": "CCn1cnc2c(Nc3cc(F)cc(F)c3)nc(C#N)nc21", "percentage of barcode signal found in uninfected mosquitoes": "33.6% (inactive)"}
{"molecule": "CS(=O)(=O)c1cccc(-c2cnc3[nH]cc(-c4ccc(CCC(=O)O)cc4)c3c2)c1", "percentage of barcode signal found in uninfected mosquitoes": "29.9% (inactive)"}
{"molecule": "COc1ccccc1CNC(=O)c1cc(C2CC2)nc2c1cnn2C(C)C", "percentage of barcode signal found in uninfected mosquitoes": "62.8% (inactive)"}
{"molecule": "CO[C@@H](C(=O)N1Cc2[nH]nc(NC(=O)c3ccc(N4CCN(C)CC4)cc3)c2C1)c1ccccc1", "percentage of barcode signal found in uninfected mosquitoes": "68.7% (inactive)"}
{"molecule": "COc1cc(C2=NCCN2)ccc1-n1cc(-c2cccc(C3=NCCN3)c2)nn1", "percentage of barcode signal found in uninfected mosquitoes": "46.2% (inactive)"}
{"molecule": "Nc1ncc(-c2ccc(C(F)(F)F)nc2)cc1-c1ccc(C(F)(F)F)nc1", "percentage of barcode signal found in uninfected mosquitoes": "1.73% (inactive)"}
{"molecule": "CC(C)(C)c1cc(C(=O)Nc2cccnc2)cc(C(=O)Nc2cccnc2)c1", "percentage of barcode signal found in uninfected mosquitoes": "41.8% (inactive)"}
{"molecule": "O=C1N(Cc2cc3ccccc3s2)CC2CN(Cc3ccccc3)CCN12", "note": "(stereo not drawn)", "percentage of barcode signal found in uninfected mosquitoes": "58.1% (inactive)"}
{"molecule": "COc1cccn2c(C(=O)N3CCCCC3)c(C(F)(F)F)nc12", "percentage of barcode signal found in uninfected mosquitoes": "27.1% (inactive)"}
{"tested_on": "Plasmodium falciparum NF54-HGL (transmission to Anopheles stephensi)", "assay": "percentage of barcode signal found in uninfected mosquitoes (transmission-blocking activity); higher = stronger blocking of transmission to mosquito, active = 80 or more", "details": "20 µM; gametocyte preincubation time 24 h; readout time post-feed 8 days", "protocol": "as §1"}
{"molecule": "COc1cccc(CC(=O)N2CCC(n3c(C)nc4ccc(F)cc43)CC2)c1", "percentage of barcode signal found in uninfected mosquitoes": "31.2% (inactive)"}
{"molecule": "Cc1cc(NCCc2ccccc2)nc(NC(=N)Nc2ccc(Cl)cc2)n1", "percentage of barcode signal found in uninfected mosquitoes": "75.8% (inactive)"}
{"molecule": "CCOc1ccc(-c2nc(CNCCc3ccc(F)cc3)cs2)cc1", "percentage of barcode signal found in uninfected mosquitoes": "41.8% (inactive)"}
{"molecule": "CCCn1c(NC(=O)c2ccc3ccccc3n2)nc2ccccc21", "percentage of barcode signal found in uninfected mosquitoes": "56.6% (inactive)"}
{"molecule": "Cc1ccc2[nH]c(C3CCCNC3)c(-c3ccncc3)c2c1", "note": "(stereo not drawn)", "percentage of barcode signal found in uninfected mosquitoes": "79.4% (inactive)"}
{"molecule": "CC(C)(C)CN1C(=O)C(c2ccccc2)(c2ccccc2)N=C1N", "percentage of barcode signal found in uninfected mosquitoes": "13.8% (inactive)"}
{"molecule": "Cc1ccccc1CN1CCC(O)(c2ccc(Cl)c(C(F)(F)F)c2)CC1", "percentage of barcode signal found in uninfected mosquitoes": "-0.504% (inactive)"}
{"molecule": "CCCCc1ccc(C(=O)Nc2nccc3ccccc23)nc1", "percentage of barcode signal found in uninfected mosquitoes": "48.5% (inactive)"}
{"molecule": "c1ccc(-c2nc(NC3CCCCC3)cc(C3CC3)n2)nc1", "percentage of barcode signal found in uninfected mosquitoes": "99.2% (active)"}
{"molecule": "O=C(C1CCN(c2cc(-n3cccc3)ncn2)CC1)N1CCc2ccccc2C1", "percentage of barcode signal found in uninfected mosquitoes": "26.4% (inactive)"}
{"molecule": "CC(C)n1nc(-c2cc3c(Cl)cccc3[nH]2)c2c(N)ncnc21", "percentage of barcode signal found in uninfected mosquitoes": "53.6% (inactive)"}
{"molecule": "CN1CCN(S(=O)(=O)c2ccc(-c3ccc4c(Nc5ncc(Cl)cn5)ccnc4c3)cc2)CC1", "percentage of barcode signal found in uninfected mosquitoes": "50.8% (inactive)"}
{"molecule": "NCCN(C(=O)c1ccc(Cl)cc1Cl)c1ccc(OCc2ccc(Cl)cc2)cc1", "percentage of barcode signal found in uninfected mosquitoes": "65.8% (inactive)"}
{"molecule": "Nc1ncnc2c1c(-c1cnc3ccccc3c1)nn2CC1CCNCC1", "percentage of barcode signal found in uninfected mosquitoes": "-2.55% (inactive)"}
{"molecule": "COc1ccc2nccc(NC(=O)C3CCN(CCc4ccc(Cl)cc4)CC3)c2n1", "percentage of barcode signal found in uninfected mosquitoes": "5.62% (inactive)"}
{"molecule": "CC(C)C(Oc1cccc2ccccc12)C(=O)O", "note": "(stereo not drawn)", "percentage of barcode signal found in uninfected mosquitoes": "20% (inactive)"}
{"molecule": "Cc1cc(NCC(C)C)c2n[nH]c(-c3ccccc3)c2n1", "percentage of barcode signal found in uninfected mosquitoes": "43% (inactive)"}
{"molecule": "N=C(N)Nc1ccc(-c2ccc(-c3ccc(NC(=N)N)cc3Cl)o2)c(Cl)c1", "percentage of barcode signal found in uninfected mosquitoes": "39.3% (inactive)"}
